Measured values from PubChem BioAssay AID1159580 (chemical genetic matrix, 2015).
About 2,000 (36%) of roughly 5,500 compounds were called active. About 18% were inconclusive and are not listed. Cut-off read from the data, not from the text of the source: active = normalized growth mostly below about 0.91 (no sharp cut-off); inconclusive = no clear call, values can overlap the other calls; inactive = mostly above about 0.92. The list shows a part of the results.

Experiment: chemical genetic growth profiling, strain panel (AID 1159580);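 note: tested at 20 µM; growth read once vehicle control cultures reached saturation at 30 °C; 1 = growth at the plate median or of vehicle wells; lower values mean less growth of the strain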
Details: growth OD

Measured: normalized growth

CC[C@]12CCCN3CCc4c(n(c5ccccc45)C(=O)C1)[C@@H]32
active: S. cerevisiae deletion strains, locus YDR162C, strain NBP2, stronger effect = lower value 0.552 | S. cerevisiae deletion strains, locus YGL248W, strain PDE1, stronger effect = lower value 0.857 | S. cerevisiae deletion strains, locus YHR030C, strain SLT2, stronger effect = lower value 0.885 | S. cerevisiae deletion strains, locus YLR342W, strain FKS1 (second series), stronger effect = lower value 1.21 [resistant]
inactive: S. cerevisiae deletion strains, locus YAL013W, strain DEP1, stronger effect = lower value 0.967 | S. cerevisiae deletion strains, locus YAL021C, strain ccr4, stronger effect = lower value 0.968 | S. cerevisiae deletion strains, locus YAL026C, strain drs2, stronger effect = lower value 1.04 | S. cerevisiae deletion strains, locus YAL030W, strain snc1, stronger effect = lower value 1.01 | S. cerevisiae deletion strains, locus YBL061C, strain skt5, stronger effect = lower value 1.01 | S. cerevisiae deletion strains, locus YBR009C, strain hhf1, stronger effect = lower value 1.01 | S. cerevisiae deletion strains, locus YBR021W, strain FUR4, stronger effect = lower value 1.07 | S. cerevisiae deletion strains, locus YBR023C, strain chs3, stronger effect = lower value 1 | S. cerevisiae deletion strains, locus YBR171W, strain sec66, stronger effect = lower value 0.999 | S. cerevisiae deletion strains, locus YBR229C, strain ROT2, stronger effect = lower value 1.02 | S. cerevisiae deletion strains, locus YBR231C, strain swc5, stronger effect = lower value 1.01 | S. cerevisiae deletion strains, locus YBR279W, strain paf1, stronger effect = lower value 1 | S. cerevisiae deletion strains, locus YCL011C, strain gbp2, stronger effect = lower value 1.01 | S. cerevisiae deletion strains, locus YCL016C, strain dcc1, stronger effect = lower value 0.983 | S. cerevisiae deletion strains, locus YCL029C, strain bik1, stronger effect = lower value 0.989 | S. cerevisiae deletion strains, locus YCL069W, strain vba3, stronger effect = lower value 1 | S. cerevisiae deletion strains, locus YCR088W, strain abp1, stronger effect = lower value 1.01 | S. cerevisiae deletion strains, locus YDL005C, strain med2, stronger effect = lower value 1 | S. cerevisiae deletion strains, locus YDL035C, strain GPR1, stronger effect = lower value 0.941 | S. cerevisiae deletion strains, locus YDL040C, strain nat1, stronger effect = lower value 1 | S. cerevisiae deletion strains, locus YDL074C, strain BRE1, stronger effect = lower value 0.9 | S. cerevisiae deletion strains, locus YDL101C, strain DUN1, stronger effect = lower value 0.977 | S. cerevisiae deletion strains, locus YDL134C, strain PPH21, stronger effect = lower value 0.951 | S. cerevisiae deletion strains, locus YDL185W, strain tfp1, stronger effect = lower value 0.953 | S. cerevisiae deletion strains, locus YDL192W, strain arf1, stronger effect = lower value 0.977 | S. cerevisiae deletion strains, locus YDR001C, strain nth1, stronger effect = lower value 0.998 | S. cerevisiae deletion strains, locus YDR069C, strain doa4, stronger effect = lower value 1.04 | S. cerevisiae deletion strains, locus YDR101C, strain arx1, stronger effect = lower value 0.98 | S. cerevisiae deletion strains, locus YDR137W, strain rgp1, stronger effect = lower value 1.15 | S. cerevisiae deletion strains, locus YDR150W, strain NUM1, stronger effect = lower value 0.988 | S. cerevisiae deletion strains, locus YDR159W, strain sac3, stronger effect = lower value 0.995 | S. cerevisiae deletion strains, locus YDR195W, strain ref2 1.01 | S. cerevisiae deletion strains, locus YDR297W, strain sur2, stronger effect = lower value 1.01 | S. cerevisiae deletion strains, locus YDR318W, strain mcm21, stronger effect = lower value 0.978 | S. cerevisiae deletion strains, locus YDR334W, strain swr1, stronger effect = lower value 1 | S. cerevisiae deletion strains, locus YDR335W, strain msn5, stronger effect = lower value 0.998 | S. cerevisiae deletion strains, locus YDR388W, stronger effect = lower value 0.993 | S. cerevisiae deletion strains, locus YDR392W, strain spt3, stronger effect = lower value 0.804 | S. cerevisiae deletion strains, locus YDR502C, strain sam2, stronger effect = lower value 0.984 | S. cerevisiae deletion strains, locus YEL003W, strain gim4, stronger effect = lower value 1 | S. cerevisiae deletion strains, locus YEL037C, strain rad23, stronger effect = lower value 0.993 | S. cerevisiae deletion strains, locus YEL061C, strain CIN8 (second series), stronger effect = lower value 1 | S. cerevisiae deletion strains, locus YEL061C, strain CIN8, stronger effect = lower value 0.992 | S. cerevisiae deletion strains, locus YER015W, strain faa2, stronger effect = lower value 0.997 | S. cerevisiae deletion strains, locus YER016W, strain bim1, stronger effect = lower value 0.999 | S. cerevisiae deletion strains, locus YER110C, stronger effect = lower value 0.975 | S. cerevisiae deletion strains, locus YER111C, strain swi4, stronger effect = lower value 0.998 | S. cerevisiae deletion strains, locus YER155C, strain BEM2 (second series), stronger effect = lower value 0.976 | S. cerevisiae deletion strains, locus YER155C, strain BEM2, stronger effect = lower value 1.01 | S. cerevisiae deletion strains, locus YER167W, strain BCK2, stronger effect = lower value 1 | S. cerevisiae deletion strains, locus YFR010W, strain ubp6, stronger effect = lower value 1.01 | S. cerevisiae deletion strains, locus YGL078C, strain dbp3, stronger effect = lower value 0.983 | S. cerevisiae deletion strains, locus YGL086W, strain mad1, stronger effect = lower value 0.992 | S. cerevisiae deletion strains, locus YGL167C, strain pmr1, stronger effect = lower value 0.98 | S. cerevisiae deletion strains, locus YGL173C, strain kem1, stronger effect = lower value 1.02 | S. cerevisiae deletion strains, locus YGL227W, strain vid30, stronger effect = lower value 1.01 | S. cerevisiae deletion strains, locus YGL240W, strain doc1, stronger effect = lower value 0.999 | S. cerevisiae deletion strains, locus YGL253W, strain hxk2, stronger effect = lower value 1.03 | S. cerevisiae deletion strains, locus YGR135W, strain pre9, stronger effect = lower value 0.97 | S. cerevisiae deletion strains, locus YGR252W, strain gcn5, stronger effect = lower value 1.03 | S. cerevisiae deletion strains, locus YHR013C, strain ard1, stronger effect = lower value 0.98 | S. cerevisiae deletion strains, locus YHR027C, strain rpn1, stronger effect = lower value 1 | S. cerevisiae deletion strains, locus YHR079C, strain IRE1 (second series), stronger effect = lower value 0.982 | S. cerevisiae deletion strains, locus YHR094C, strain hxt1, stronger effect = lower value 0.99 | S. cerevisiae deletion strains, locus YHR129C, strain ARP1, stronger effect = lower value 0.993 | S. cerevisiae deletion strains, locus YHR142W, strain chs7, stronger effect = lower value 1.01 | S. cerevisiae deletion strains, locus YHR200W, strain rpn10, stronger effect = lower value 0.981 | S. cerevisiae deletion strains, locus YIL066C, strain RNR3, stronger effect = lower value 0.987 | S. cerevisiae deletion strains, locus YIL073C, strain SPO22, stronger effect = lower value 0.692 | S. cerevisiae deletion strains, locus YIL125W, strain kgd1, stronger effect = lower value 0.989 | S. cerevisiae deletion strains, locus YIR030C, strain dcg1, stronger effect = lower value 0.978 | S. cerevisiae deletion strains, locus YJL092W, strain hpr5, stronger effect = lower value 0.997 | S. cerevisiae deletion strains, locus YJL095W, strain BCK1 (second series), stronger effect = lower value 0.996 | S. cerevisiae deletion strains, locus YJL095W, strain BCK1, stronger effect = lower value 0.956 | S. cerevisiae deletion strains, locus YJL115W, strain asf1, stronger effect = lower value 0.994 | S. cerevisiae deletion strains, locus YJL129C, strain trk1, stronger effect = lower value 1.01 | S. cerevisiae deletion strains, locus YJL134W, strain LCB3, stronger effect = lower value 0.993 | S. cerevisiae deletion strains, locus YJL154C, strain vps35, stronger effect = lower value 0.993 | S. cerevisiae deletion strains, locus YJL164C, strain tpk1, stronger effect = lower value 0.984 | S. cerevisiae deletion strains, locus YJL166W, strain qcr8, stronger effect = lower value 1.01 | S. cerevisiae deletion strains, locus YJL168C, strain set2, stronger effect = lower value 0.992 | S. cerevisiae deletion strains, locus YJL187C, strain SWE1 (second series), stronger effect = lower value 0.966 | S. cerevisiae deletion strains, locus YJL187C, strain SWE1, stronger effect = lower value 1.01 | S. cerevisiae deletion strains, locus YJR043C, strain POL32, stronger effect = lower value 0.998 | S. cerevisiae deletion strains, locus YKL009W, strain mrt4, stronger effect = lower value 0.95 | S. cerevisiae deletion strains, locus YKL068W, stronger effect = lower value 0.981 | S. cerevisiae deletion strains, locus YKL085W, strain MDH1 (second series), stronger effect = lower value 0.976 | S. cerevisiae deletion strains, locus YKL085W, strain MDH1, stronger effect = lower value 0.976 | S. cerevisiae deletion strains, locus YKL160W, strain elf1, stronger effect = lower value 0.974 | S. cerevisiae deletion strains, locus YKL190W, strain CNB1, stronger effect = lower value 0.941 | S. cerevisiae deletion strains, locus YKR001C, strain vps1, stronger effect = lower value 0.955 | S. cerevisiae deletion strains, locus YKR026C, strain gcn3, stronger effect = lower value 0.996 | S. cerevisiae deletion strains, locus YKR091W, strain srl3, stronger effect = lower value 0.996 | S. cerevisiae deletion strains, locus YLL001W, strain dnm1, stronger effect = lower value 0.956 | S. cerevisiae deletion strains, locus YLL026W, stronger effect = lower value 0.994 | S. cerevisiae deletion strains, locus YLL041C, strain sdh2, stronger effect = lower value 1.01 | S. cerevisiae deletion strains, locus YLR027C, strain aat2, stronger effect = lower value 1.01 | S. cerevisiae deletion strains, locus YLR039C, strain RIC1, stronger effect = lower value 0.741 | S. cerevisiae deletion strains, locus YLR058C, strain SHM2, stronger effect = lower value 0.991 | S. cerevisiae deletion strains, locus YLR102C, strain apc9, stronger effect = lower value 0.985 | S. cerevisiae deletion strains, locus YLR221C, strain rsa3, stronger effect = lower value 1.04 | S. cerevisiae deletion strains, locus YLR258W, strain gsy2, stronger effect = lower value 1 | S. cerevisiae deletion strains, locus YLR262C, strain YPT6 (second series), stronger effect = lower value 0.991 | S. cerevisiae deletion strains, locus YLR262C, strain YPT6, stronger effect = lower value 0.776 | S. cerevisiae deletion strains, locus YLR268W, strain sec22, stronger effect = lower value 0.971 | S. cerevisiae deletion strains, locus YLR320W, strain mms22, stronger effect = lower value 1 | S. cerevisiae deletion strains, locus YLR330W, strain CHS5, stronger effect = lower value 0.956 | S. cerevisiae deletion strains, locus YLR342W, strain FKS1, stronger effect = lower value 0.999 | S. cerevisiae deletion strains, locus YLR357W, strain rsc2, stronger effect = lower value 0.994 | S. cerevisiae deletion strains, locus YLR370C, strain arc18, stronger effect = lower value 0.996 | S. cerevisiae deletion strains, locus YLR371W, strain rom2, stronger effect = lower value 0.983 | S. cerevisiae deletion strains, locus YLR384C, strain iki3, stronger effect = lower value 1.03 | S. cerevisiae deletion strains, locus YLR418C, strain cdc73, stronger effect = lower value 0.906 | S. cerevisiae deletion strains, locus YML016C, strain PPZ1, stronger effect = lower value 1 | S. cerevisiae deletion strains, locus YML032C, strain rad52, stronger effect = lower value 0.99 | S. cerevisiae deletion strains, locus YML120C, strain ndi1, stronger effect = lower value 0.986 | S. cerevisiae deletion strains, locus YML124C, strain tub3, stronger effect = lower value 0.979 | S. cerevisiae deletion strains, locus YMR058W, strain fet3, stronger effect = lower value 1.01 | S. cerevisiae deletion strains, locus YMR078C, strain ctf18, stronger effect = lower value 0.973 | S. cerevisiae deletion strains, locus YMR125W, strain sto1, stronger effect = lower value 0.994 | S. cerevisiae deletion strains, locus YMR129W, stronger effect = lower value 1 | S. cerevisiae deletion strains, locus YMR205C, strain PFK2, stronger effect = lower value 0.991 | S. cerevisiae deletion strains, locus YMR223W, strain ubp8, stronger effect = lower value 0.968 | S. cerevisiae deletion strains, locus YMR231W, strain pep5, stronger effect = lower value 0.997 | S. cerevisiae deletion strains, locus YMR307W, strain GAS1, stronger effect = lower value 0.685 | S. cerevisiae deletion strains, locus YNL067W, strain RPL9B, stronger effect = lower value 0.906 | S. cerevisiae deletion strains, locus YNL071W, strain lat1, stronger effect = lower value 0.996 | S. cerevisiae deletion strains, locus YNL209W, strain ssb2, stronger effect = lower value 0.983 | S. cerevisiae deletion strains, locus YNL233W, strain BNI4, stronger effect = lower value 0.943 | S. cerevisiae deletion strains, locus YNL248C, strain rpa49, stronger effect = lower value 1.02 | S. cerevisiae deletion strains, locus YNL250W, strain rad50, stronger effect = lower value 0.988 | S. cerevisiae deletion strains, locus YNL271C, strain bni1, stronger effect = lower value 0.978 | S. cerevisiae deletion strains, locus YNL298W, strain CLA4, stronger effect = lower value 0.998 | S. cerevisiae deletion strains, locus YNL307C, strain MCK1, stronger effect = lower value 0.984 | S. cerevisiae deletion strains, locus YNL322C, strain KRE1 (second series), stronger effect = lower value 0.979 | S. cerevisiae deletion strains, locus YNL322C, strain KRE1, stronger effect = lower value 0.983 | S. cerevisiae deletion strains, locus YNR049C, strain mso1, stronger effect = lower value 1.01 | S. cerevisiae deletion strains, locus YNR052C, strain pop2, stronger effect = lower value 0.986 | S. cerevisiae deletion strains, locus YOL012C, strain htz1 0.684 | S. cerevisiae deletion strains, locus YOL147C, strain pex11, stronger effect = lower value 0.989 | S. cerevisiae deletion strains, locus YOR001W, strain rrp6, stronger effect = lower value 1.02 | S. cerevisiae deletion strains, locus YOR061W, strain CKA2, stronger effect = lower value 0.966 | S. cerevisiae deletion strains, locus YOR069W, strain VPS5, stronger effect = lower value 0.987 | S. cerevisiae deletion strains, locus YOR070C, strain gyp1, stronger effect = lower value 1 | S. cerevisiae deletion strains, locus YOR080W, strain dia2, stronger effect = lower value 1 | S. cerevisiae deletion strains, locus YOR083W, strain WHI5, stronger effect = lower value 0.972 | S. cerevisiae deletion strains, locus YOR106W, strain vam3, stronger effect = lower value 0.981 | S. cerevisiae deletion strains, locus YOR136W, strain idh2, stronger effect = lower value 0.977 | S. cerevisiae deletion strains, locus YOR144C, strain elg1, stronger effect = lower value 0.99 | S. cerevisiae deletion strains, locus YOR184W, strain ser1, stronger effect = lower value 0.94 | S. cerevisiae deletion strains, locus YOR265W, strain rbl2, stronger effect = lower value 0.994 | S. cerevisiae deletion strains, locus YOR270C, strain vph1, stronger effect = lower value 1.06 | S. cerevisiae deletion strains, locus YOR290C, strain snf2, stronger effect = lower value 0.98 | S. cerevisiae deletion strains, locus YOR316C, strain cot1, stronger effect = lower value 0.987 | S. cerevisiae deletion strains, locus YPL051W, strain arl3, stronger effect = lower value 0.968 | S. cerevisiae deletion strains, locus YPL078C, strain atp4, stronger effect = lower value 0.969 | S. cerevisiae deletion strains, locus YPL106C, strain sse1, stronger effect = lower value 0.973 | S. cerevisiae deletion strains, locus YPL240C, strain hsp82, stronger effect = lower value 1 | S. cerevisiae deletion strains, locus YPL241C, strain CIN2, stronger effect = lower value 0.991 | S. cerevisiae deletion strains, locus YPR119W, strain clb2, stronger effect = lower value 0.976 | S. cerevisiae deletion strains, locus YPR141C, strain kar3, stronger effect = lower value 0.977 | S. cerevisiae deletion strains, locus YPR163C, strain tif3, stronger effect = lower value 0.988 | S. cerevisiae deletion strains, locus YPR167C, strain met16, stronger effect = lower value 0.974 | S. cerevisiae deletion strains, strain wtn01, stronger effect = lower value 0.973 | S. cerevisiae strains, strain wild type, stronger effect = lower value 0.967
